Experimental findings from the supplement of paper PMC3484114 are described below.

Structures are written as SMILES. ± gives the standard deviation.

The test system of the assay is OVCAR-3-derived ovarian cancer stem-like cells (spheroids). Put plainly: cell growth relative to untreated control; higher = more growth (less inhibition). Particulars: 2.29 µM; 96 h. The method in brief: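 After trypsin dissociation, OVCAR-3 spheroid-derived stem-like cells were placed in ultra-low attachment 96-well plates at 50,000 cells/mL in stem cell medium and preincubated for 24 h. Treatment at 2.29 uM followed for 96 h at 37°C, 5% CO2, with 4 replicate wells per compound. A 4 h TOX8 resazurin fluorescence read (ex 560/em 590 nm) gave viability, from which percent growth relative to untreated wells was derived after blank subtraction and Grubbs outlier removal.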
Take `CC(CN1CC(=O)NC(=O)C1)N1CC(=O)NC(=O)C1` (configuration not stated): the cell growth worked out at 221 ± 43%.
As to `COc1ccc2[nH]c3c(C)c4ccncc4c(C)c3c2c1`, the cell growth was found to be 65.8 ± 11%.
`CC1(c2cccc3ccccc23)OC(=O)c2ccccc21` (configuration not stated) had a cell growth of 116 ± 29%.
With `NC1N=C(c2ccc(Cl)cc2)C2=C(N1)c1ccccc1CC2` (configuration not stated), the cell growth was 85.7 ± 6.7%.
Consider `Nc1nc(-c2cccs2)cs1`, for which the cell growth stood at 57.1 ± 11%.
Under `CCOC(=O)NC(Nc1ccc(F)cc1)(C(=O)OCC)C(F)(F)F` (configuration not stated) stands 199 ± 130%; under `NC(=O)C#CC(N)=O`, 55.9 ± 13%.
Take `C/C=C(\CCC1NCCc2c1[nH]c1ccccc21)[Si](C)(C)C` (configuration not stated): the cell growth was 86.5 ± 9.4%.
The compound `O=c1ccc2ccc(CBr)cc2o1` showed a cell growth of 84.2 ± 21%.
For the compound `COc1cc(OC)c(OC)cc1/C=C/c1ccnc2ccccc12`, the cell growth turned out to be 75.8 ± 10%.
The result for `O/N=C(\CC(O)(C(F)(F)F)C(F)(F)F)c1cccc(Cl)c1` reads 87.8 ± 16%; that for `C=C(C)[C@@H]1CC[C@]2(C)CC[C@]3(C)[C@H](CC[C@@H]4[C@@]5(C)CC[C@H](O)C(C)(C)[C@@H]5CC[C@]43C)[C@@H]12`, 121 ± 19%; that for `O=C(O)c1ccc(Nc2c3ccccc3nc3ccccc23)cc1`, 98 ± 12%.
The compound `O=C1/C(=C/c2cccs2)Oc2ccccc21` showed a cell growth of 94 ± 12%.
The result for `CC1=NC(C(C)C)C(=O)O1` (configuration not stated) reads 122 ± 74%.
The result for `COC(=O)Nc1nc2ccc(Br)cc2[nH]1` reads 107 ± 23%; that for `CCOC(=O)c1ccc(-c2cc(C)no2)[nH]1`, 54.8 ± 10%; that for `C[C@H]1O[C@@H](c2ccc3c(c2O)C(=O)C2=C(C3=O)[C@@]3(O)C(=O)C[C@](C)(O)C[C@@]3(O)C=C2)C[C@@H](O)[C@@H]1O`, 62.7 ± 8.2%.
`O=C(CCCN1CCC(C(O)c2ccc(F)cc2)CC1)c1ccc(F)cc1` (configuration not stated) gave a cell growth of 99.7 ± 22%.
The compound `C=CC(=O)N1C/C(=C\c2ccccc2)C(=O)/C(=C/c2ccccc2)C1` had a cell growth of 43.2 ± 6.1%.
The result for `O=C(CC(=O)c1ccccc1NC1=Cc2ccccc2C(=O)C1=O)C(=O)NC1=C(Cl)C(=O)c2ccccc2C1=O` reads 33.3 ± 13%; that for `COc1ccc2c(c1[N+](=O)[O-])CC[C@@H]1[C@@H]2CC[C@]2(C)C(=O)CC[C@@H]12`, 152 ± 33%.
